Screening results as filed in PubChem.
Rows were chosen to be rich in hits. Some 4.3% of all compounds tested hit in one or more screens of this group.
NALP1 inh – blocks the NALP1 inflammasome reconstituted in yeast; inhibition, % at 10 µM; 280,000 tested, 0.61% active; S. cerevisiae NALP1/ASC/caspase-1 growth, X-gal OD620, 72 h; in the data active means inhibition mostly above about 24%, no sharp cut-off; inactive means mostly below about 32%
dFosB activator – enhances mouse delta FosB homodimer DNA binding; P13346; purified delta FosB, TAMRA-CDK5 oligo fluorescence polarization; percent of positive-control signal above neutral wells; activation, % at 25 µM; 340,000 tested, 0.99% active; AID 493131;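 active means mean activation above about 17%, with every replicate also reaching it, limit read from the data, passing the limit was not always enough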
Target sequence (P13346 whole entry, looked up): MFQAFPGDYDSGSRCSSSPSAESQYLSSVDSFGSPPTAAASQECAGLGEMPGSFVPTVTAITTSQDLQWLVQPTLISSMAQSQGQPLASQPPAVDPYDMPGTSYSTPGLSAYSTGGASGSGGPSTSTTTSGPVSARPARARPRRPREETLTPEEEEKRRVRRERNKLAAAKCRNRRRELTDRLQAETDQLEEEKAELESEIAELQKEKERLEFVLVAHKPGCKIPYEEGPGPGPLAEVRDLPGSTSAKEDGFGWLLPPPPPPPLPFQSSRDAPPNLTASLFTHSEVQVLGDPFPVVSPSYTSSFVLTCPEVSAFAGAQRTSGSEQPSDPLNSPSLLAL
CR mimetic SO – lowers age-related superoxide in aged yeast cells; AID 2690; superoxide response (% of plate mean), % at 10 µM; 330,000 tested, 0.18% active; S. cerevisiae aged cells, superoxide DHE fluorescence; active compounds read low;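 active means superoxide response under a set limit, about three screen SD below normal, cut at about 65% in these data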;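 further: yeast aged for seven days with compound at 30 °C before DHE staining; 100% = average MFI of all compound-treated wells on the plate with controls excluded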
UBC13 polyUb – blocks human UBC13 polyubiquitin chain formation | TR-FRET | 330,000 tested, 0.47% active | inhibition, % at 20 µM | P61088; in the data active means inhibition above about 45%, passing the limit was not always enough
Target sequence (P61088 whole entry, looked up): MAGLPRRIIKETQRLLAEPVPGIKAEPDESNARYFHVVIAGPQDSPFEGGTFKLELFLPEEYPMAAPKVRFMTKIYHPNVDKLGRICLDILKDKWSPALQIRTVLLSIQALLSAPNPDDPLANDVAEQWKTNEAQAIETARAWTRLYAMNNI
NR3A LBD binder – NR3A (human) ligand-binding domain modulation. Tm shift relative to glycine control, % at 25 µM. 340,000 tested, 2.5% active. AID 1259313. NR3A LBD differential scanning fluorimetry, Tm shift; 0% = protein alone, 100% = glycine-bound protein;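 active means melting temperature shift of at least 10% of the positive control shift, at one fixed dose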
An asterisk follows results filed as active; u = inconclusive; x = no result given.

SMILES | NALP1 inh | dFosB activator | CR mimetic SO | UBC13 polyUb | NR3A LBD binder
COC(=O)CCC(=O)NC(=S)Nc1cc(Cl)ccc1Cl | 42* | -5 | 88 | 6 | x
O=C(Cc1c(C(=O)O)[nH]c2ccc(Cl)cc12)Nc1ccc2c(c1)OCCO2 | 8 | -6 | 89 | -9 | 12*
COc1cccc(CNC(=O)CCCN2C(=O)C(c3ccccc3)Oc3cccnc32)c1OC (stereo unspecified) | 0 | -7 | 115 | -2 | -3
O=C(Nc1cccc(C2OCCCO2)c1)c1cccs1 | 26 | -5 | 97 | 2 | 21*
C/C(=N\NS(=O)(=O)c1ccc([N+](=O)[O-])cc1)c1ccc2c(c1)OCO2 | 1 | 2 | 107 | -2 | 2
O=C(O)c1ccn[nH]1 | x | x | 86 | -2 | -1
O=C1NCCOC(=O)[C@H](Cc2ccc(F)cc2)CC/C=C/C[C@@H]1CC(=O)N(CCO)Cc1ccccc1 | x | -1 | 90 | -2 | 3
COc1ccccc1-c1cc(C(=O)N/N=C/c2cccs2)c2ccccc2n1 | 16 | -6 | 99 | -6 | -6
CNC(=O)c1c(NC(=O)CCS(=O)(=O)c2ccc(C)cc2)sc(C)c1C | x | -11 | 103 | -6 | -4
CCc1ccc(NC(=O)Cn2cccc2)cc1 | 8 | 6 | 93 | 1 | 0
O=C(/C=C\c1ccccc1)Nc1ccc(NC(=O)c2ccco2)cc1 | 23 | 7 | 99 | -1 | 25*
O=C(/C=C/c1cccc(C(F)(F)F)c1)Nc1cccc(C(F)(F)F)c1 | 13 | 3 | 106 | -1 | 14*
C/C(N)=C(/C#N)C(=O)CN1C(=O)NC(Cc2c[nH]c3ccccc23)C1=O (stereo unspecified) | 11 | -6 | 92 | 5 | 1
O=C(Nc1ccc2c(c1)OCO2)c1cccs1 | 13 | -5 | 150 | -6 | 11*
COc1ccc(/C=C2\SC(=O)N(CC(=O)Nc3cccc(C)c3)C2=O)cc1O | -18 | 19* | 109 | -20 | 6
N#Cc1ccc(C(=O)Nc2cc(S(=O)(=O)N3CCOCC3)ccc2N2CCCC2)cc1 | x | -9 | 105 | -4 | -4
COc1cc(NC(=O)CN2CCN(S(=O)(=O)/C=C/c3ccccc3)CC2)cc(OC)c1OC | x | -10 | 94 | 6 | -3
COc1cc(C2c3c(-c4cc(C)cc(C)c4O)n[nH]c3C(=O)N2CCCO)cc(OC)c1OC (stereo unspecified) | 11 | -8 | 107 | 1 | 345*
Cc1ccc(S(=O)(=O)Nc2ccc(Cl)cc2)cc1NC(=O)c1cc2c(s1)CCCC2 | 36 | -3 | 96 | 9 | 12*
Clc1cccc(N/N=C(\Cc2nc3ccccc3[nH]2)c2ccccc2)c1 | 26 | u | 93 | -6 | 31*
CCn1c(=O)cc(SCC(=O)N2CCOCC2)c2ccccc21 | x | -8 | 72 | 31 | -2
CCS(=O)(=O)N1N=C(c2ccc(NS(C)(=O)=O)cc2)CC1c1ccccc1 (stereo unspecified) | 31 | 46* | 102 | 11 | -5
CCCC(=O)Nc1cccc(-c2cn3cccnc3n2)c1 | 8 | -1 | 103 | 7 | 1
COc1ccc(OC)c(NC(=O)COC(=O)Cc2ccc(-c3ccccc3)cc2)c1 | 28 | -6 | 100 | -8 | -11
COc1ccc(/C=C/c2nc(N)nc(-c3ccccc3O)n2)cc1OC | 25 | 10 | 129 | 16 | 28*
SMILES | NALP1 inh | dFosB activator | CR mimetic SO | UBC13 polyUb | NR3A LBD binder
Cc1ccc(C(=O)COC(=O)CCNS(=O)(=O)c2ccccc2F)cc1 | x | -11 | 98 | 8 | -1
N#Cc1nc(Nc2cccc(Cl)c2)c2ncn(C3CCCC3)c2n1 | x | 3 | 120 | 14 | 11*
Cc1ccc(C(=O)Nn2c(O)c(C=C3N=c4ccccc4=N3)sc2=S)cc1 | 7 | 1 | 119 | -5 | 27*
CN(C)c1nc(NCc2ccccc2)nc(SCC(=O)Nc2ccc(Cl)c(Cl)c2)n1 | 6 | -11 | 118 | 6 | 32*
Nc1n[nH]c(=S)n1/N=C1/C(=O)Nc2ccccc21 | -27 | 0 | x | x | 26*
O=C(O)CNC(=O)c1ccc(S(=O)(=O)N2CCOCC2)cc1 | 1 | -2 | 92 | 10 | 0
Cc1ccc(C(=O)/C=C/c2cn(CN3CCN(C)CC3)c3ccccc23)cc1 | -9 | -19 | 91 | 37 | 38*
COc1cc(/C=C2/SC(=O)NC2=O)ccc1OC(=O)c1ccco1 | 15 | 68* | 87 | -11 | -5
CNC(=S)NNC(=O)c1cccc(C(F)(F)F)c1 | -1 | 8 | 97 | 8 | 0
CC(C)(C)c1ccc(NC(=O)Nc2ccc(F)cc2)cc1 | 18 | -14 | 92 | -2 | 14*
CCCn1c(N)c(C(=O)COC(=O)/C=C/c2ccc(OC(F)F)c(OC)c2)c(=O)[nH]c1=O | x | 22* | 92 | 14 | 3
C#CCOCCOCCOCCNc1nc(N2CCN(C(=O)[C@H]([C@@H](C)CC)n3cc([C@@H](N)CO)nn3)CC2)nc(N2CCN(C(=O)[C@H](CCCCN)n3cc([C@@H](N)CO)nn3)CC2)n1 | x | 6 | 123 | -6 | 2
CCc1cc(C(=O)Nc2cc(S(=O)(=O)N(CC)CC)ccc2N2CCN(C)CC2)sc1C | x | -11 | 99 | 26 | -2
Nc1nc(Cl)cc(N2CCC(c3cc(-c4ccc(Cl)cc4)n[nH]3)CC2)n1 | -12 | -14 | 107 | 40 | 17*
Cc1cc(NS(=O)(=O)c2ccc(NC(=O)Cc3ccc([N+](=O)[O-])cc3)cc2)nc(C)n1 | x | 3 | 111 | -6 | -9
Cc1c(C(=O)NC2CC(=O)N(c3ccc4c(c3)OCCO4)C2)cccc1[N+](=O)[O-] (stereo unspecified) | x | 3 | 113 | 0 | -3
COc1ccc(Cn2c(=O)[nH]c3cc(C(=O)N4CCN(Cc5ccccc5)CC4)ccc3c2=O)cc1 | 27* | -7 | 96 | 7 | -3
OCC1(CC2CCCCO2)CCN(C/C=C/c2ccccc2)CC1 (stereo unspecified) | 39* | -2 | 106 | 10 | 0
O=c1[nH]c2ccccc2c2nc(-c3cccc(S(=O)(=O)N4CCCC4)c3)nn12 | x | 53* | 113 | 9 | 0
COc1ccc(Br)cc1CN(C)CC(=O)NCCc1ccc(S(N)(=O)=O)cc1 | 14 | -14 | 88 | -4 | -1
Cc1nc(N2CCN(Cc3ccccc3)CC2)nc2c1C(=O)CC(c1ccco1)C2 (stereo unspecified) | 7 | -1 | 90 | 0 | 2
COc1ccc(S(=O)(=O)N2CCCCCC2)cc1C(=O)OCc1cccc(OC)c1OC | x | -13 | 85 | 5 | 1
O=[N+]([O-])/C=C/c1cc2ccccc2[nH]1 | -10 | -6 | 116 | -13 | 18*
CC(Sc1ccccc1)C(=O)NNC(=O)c1ccncc1 (stereo unspecified) | x | -6 | 90 | -7 | 0
O=C(N=c1ccn(-c2nc3ccccc3nc2NS(=O)(=O)c2ccc(Cl)cc2)cc1)c1ccccc1Cl | -2 | x | 96 | -2 | x
Cc1cc(NS(=O)(=O)c2ccc(NC(=O)/C=C/c3cccc(Cl)c3)cc2)no1 | 15 | -8 | 84 | -20 | 16*
COc1cccc(/C=N/NC(=O)C(=O)N/N=C/c2cccc(OC)c2OC)c1OC | 36 | 5 | 111 | -13 | -4
